Assay outcomes (PubChem BioAssay)
CHT allo act = allosterically activates the human high affinity choline transporter | 0.49% of 310,000 active | B-score at 10 µM | CHT-expressing cells, membrane potential dye, choline EC20; active compounds read high; LV-AA mutant CHT in HEK293 cells | Q9GZV3 | AID 488977;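 active means initial fluorescence not abnormally high and integrated response B-score, plate-corrected, over 3 SD above library mean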
Target sequence (Q9GZV3 whole entry, looked up): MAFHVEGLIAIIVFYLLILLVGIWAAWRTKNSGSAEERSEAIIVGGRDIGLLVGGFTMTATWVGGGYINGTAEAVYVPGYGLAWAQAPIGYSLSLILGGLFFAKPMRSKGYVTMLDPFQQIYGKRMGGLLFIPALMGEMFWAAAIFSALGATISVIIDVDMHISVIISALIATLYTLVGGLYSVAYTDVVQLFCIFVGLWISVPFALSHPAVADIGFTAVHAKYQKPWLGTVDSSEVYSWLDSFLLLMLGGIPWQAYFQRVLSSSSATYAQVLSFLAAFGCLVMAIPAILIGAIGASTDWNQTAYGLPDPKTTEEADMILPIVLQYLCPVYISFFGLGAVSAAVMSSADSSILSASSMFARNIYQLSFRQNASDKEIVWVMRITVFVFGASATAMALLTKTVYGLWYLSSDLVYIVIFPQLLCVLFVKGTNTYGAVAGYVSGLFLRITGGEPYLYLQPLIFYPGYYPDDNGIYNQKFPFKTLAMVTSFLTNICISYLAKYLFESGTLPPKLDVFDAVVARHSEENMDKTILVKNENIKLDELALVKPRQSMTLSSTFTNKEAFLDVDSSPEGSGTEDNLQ
CHT inh = human CHT choline transport inhibition; CHT-expressing cells, membrane potential dye, choline response; active compounds read low; AID 488975; B-score at 10 µM; 0.86% of 310,000 active;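 active means B-score over 3 SD under the library average, and starting fluorescence ratio not unusually high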;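 further: choline stimulus applied at its EC90 after an EC20 pre-addition; B-score computed on integrated fluorescence ratio after choline addition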
MEKK2mut PB1 HTS = signal of MEK5 binding to mutant human MEKK2 PB1 domain | bead flow cytometry, Alexa488-MEK5 binding to MEKK2 mutant | percent response, % at 10 µM | 0.35% of 290,000 active; in the data active means percent response above about 24%, passing the limit was not always enough
MEKK3 PB1 HTS = MEKK3-MEK5 PB1 interaction, increase or decrease | bead-based flow cytometry, Alexa488-MEK5 binding to MEKK3; actives lie on both sides; 0 = blocked by unlabeled MEK5, 100 = vehicle | 1.4% of 290,000 active | AID 1529 | Q99759 | binding response (% of control), % at 10 µM;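 active means binding response more than 3 SD above or below the average of its plate-row segment, actives on both sides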;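 further: Alexa488 bead fluorescence after subtracting the streptavidin-only scavenger bead signal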
MEKK2wt PB1 HTS = raises or lowers MEK5 binding to wildtype human MEKK2 PB1 domain. binding response (% of control), % at 10 µM. AID 1531. bead flow cytometry, Alexa488-MEK5 binding to MEKK2 WT; actives lie on both sides. Q9Y2U5. 1.1% of 290,000 active; in the data active means binding response below about 67% or above about 130%
SUMO Mot1 rescue = blocks SUMOylation pathway, rescuing yeast Mot1-301 growth | 1% of 320,000 active | growth rescue, % at 18.8 µM | S. cerevisiae Mot1-301 growth rescue, ATP luminescence, 38.5C; percent above DMSO median, 100 means doubled | AID 2716;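 active means every valid replicate shows activation above 250% relative to neutral control wells; inactive means the rest, any valid replicate at or below 250%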
CHT act confirm = human CHT activation, confirmatory screen | shares compounds with CHT allo act | CHT-expressing cells, membrane potential dye fluorescence (FDSS); % of choline EC20–EC90 response window; HEK293 expressing CHT LV-AA mutant; choline added at its EC20 | 91% of 2,500 active | activation, % at 10 µM;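 active means primary screen active, with duplicate mean activation above negative control mean plus 3 SD, cut at about 11% in these data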
HEK293 MP dye = counter-screen for CHT activators: effect in parental HEK293 cells. shares compounds with CHT allo act. membrane potential dye fluorescence (FDSS); measured after EC20 choline addition. ratio readout change at 10 µM, hits read low. 62% of 2,500 active;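 active means duplicate-averaged ratio beyond 3 SD from buffer wells, up or down, though filed actives are nearly all decreases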
Hits are given with their value; n = inactive; x = no result shown. Hits are enriched below; roughly 4.1% of the tested compounds scored in any of these assays.

SMILES | CHT allo act | CHT inh | MEKK2mut PB1 HTS | MEKK3 PB1 HTS | MEKK2wt PB1 HTS | SUMO Mot1 rescue | CHT act confirm | HEK293 MP dye
Cc1nc(N(C)Cc2ccccc2)c2c(C)c(C)sc2n1 | n | n | n | n | n | n | 26.1 | n
COc1ccc2c3c(cccc13)C(=O)N(O)C2=O | n | n | n | n | n | n | 41 | -30
Cc1sc2nc(SCC(=O)N(C)Cc3ccccc3)n(-c3ccccc3)c(=O)c2c1C | n | n | n | n | n | n | x | x
CN1CCN(c2ccc(S(=O)(=O)N3CCCCC3)cc2NC(=O)c2ccc(C#N)cc2)CC1 | n | n | n | n | n | n | n | n
O=C1CS/C(=C/C(=O)c2ccccc2)N1 | n | n | n | n | n | n | x | x
Nc1c2c(nc3ccn(-c4ccccc4)c(=O)c13)CCCCC2 | n | n | n | n | n | n | 48.7 | -50
Cc1ccc(NC(=O)CC(C(=O)O)c2ccccc2)cc1 (configuration not stated) | n | n | n | n | n | n | x | x
O=C(NCCS(=O)(=O)N1CCCCCC1)c1ccccc1 | n | n | x | x | x | n | x | x
CC(C)(C)c1ccc(C(=O)OCC(=O)N2CCC(c3ccccc3)=N2)cc1 | x | x | x | x | x | n | x | x
CC(=O)c1ccc(-n2cc(-c3ccc(C(C)(C)C)cc3)[n+]3c2SCCC3)cc1 | 7.01 | n | n | n | n | n | 24.5 | -44.6
COc1ccccc1N=C(C)C1=C(O)CC(c2ccccc2)CC1=O (configuration not stated) | 9.7 | n | n | n | n | n | 56 | n
Cc1cc(C)nc(NC(N)=NCCc2c[nH]c3ccccc23)n1 | 8.6 | n | n | n | n | n | 60 | -61
CCOC(=O)c1[nH]cnc1C(=O)Nc1ccccc1OC | n | n | n | n | n | n | x | x
COc1cc(Cn2ccnc2)c(OC)cc1Cn1ccnc1 | 13 | n | n | n | n | n | 81 | -83
CN1CCCC1CCNc1ccc2c(=O)c3ccccc3oc2c1 (configuration not stated) | 6.44 | n | n | n | n | n | 53.1 | -21.9
COc1ccc(Br)cc1CN(C)CC(=O)Nc1c(Cl)cccc1Cl | n | n | n | n | n | n | n | n
CC(C)n1c(O)c(N=NC(=O)CNC(=O)CCc2ccccc2)c2ccccc21 | n | n | n | n | n | n | x | x
COc1ccc(CCNC(=O)C2CC(=O)N(c3ccc(C)cc3)C2)cc1OC (configuration not stated) | n | n | n | n | n | n | x | x
CN1CCN(c2ccccc2NC(=O)c2ccc(OCc3ccccc3)cc2)CC1 | n | n | n | n | n | n | 27.4 | -33.2
COc1ccc2nc(NC3=NCCC3)sc2c1 | 6.5 | n | n | n | n | x | 54 | -45
CCOC(=O)N1CCC(NC(=O)c2ccc(CS(=O)c3cccc(Cl)c3)o2)CC1 (configuration not stated) | n | n | n | n | n | n | x | x
CCCCNc1cc(C)nc(NCc2ccccc2)n1 | 9.2 | n | n | n | n | n | 33 | n
CC(=O)N/N=C/c1cc(C(C)(C)C)cc(/C=N/NC(C)=O)c1O | 8.4 | n | n | n | n | n | 64 | -50
Cc1ccn2c(Nc3ccc4c(c3)OCO4)c(-c3ccccn3)nc2c1 | 6.3 | n | n | n | n | n | 50.8 | n
COc1ccc(/C=C/C(=O)OCC(=O)NC(C)CCc2ccccc2)cc1 (configuration not stated) | x | x | x | x | x | n | x | x
SMILES | CHT allo act | CHT inh | MEKK2mut PB1 HTS | MEKK3 PB1 HTS | MEKK2wt PB1 HTS | SUMO Mot1 rescue | CHT act confirm | HEK293 MP dye
COc1ccc(OC)c(NC(=O)CSc2nc(N3CCOCC3)nc(N3CCOCC3)n2)c1 | n | n | n | n | n | n | x | x
Cc1cccc(Cn2c(Cc3ccccc3)nc3ccccc32)c1 | 9.83 | n | n | n | n | n | n | n
Cc1cc(C)c2c(n1)nn1c(NCCN3CCOCC3)cc(C)nc21 | 6.9 | n | n | n | n | n | 50 | -73
CC(C)CC(=O)Nc1nnc(SCC(=O)NCC2CCCO2)s1 (configuration not stated) | n | n | n | n | n | n | x | x
CCOC(=O)c1sc2nc(CN3CCCCC3)nc(Cl)c2c1C | n | n | x | x | x | n | x | x
CCOC(=O)c1ccc(NC(=O)Nc2ccon2)cc1 | n | n | n | n | n | n | 30 | n
OCCN(CCCn1c(-c2ccncc2)nc2ccccc21)c1nc(CN2CCCCC2)cs1 | n | n | n | n | n | n | 60 | -44
O=C(COC(=O)CCC(=O)c1cccs1)NCCc1ccccc1 | x | x | x | x | x | n | x | x
CC(=O)C1=C(N2CCCCC2)CCC1=O | n | n | n | n | n | n | x | x
Cc1ccc2nc3ccc(N4CCCC4)nn3c(=O)c2c1 | n | n | n | n | n | n | 44 | -46
O=C(O)c1ccc(Nc2ccc([N+](=O)[O-])c3nonc23)cc1 | n | n | n | n | n | n | x | x
O=C(O)CNC(=S)NCc1ccccc1 | n | n | n | n | n | n | x | x
Cc1ccc(CN2CCN(/N=C\C=C\c3ccccc3)CC2)cc1 | n | n | n | n | n | n | x | x
CCOC(=O)C(NC(=O)CC)(Nc1sc2c(c1C(=O)OC)CCN(C)C2)C(F)(F)F (configuration not stated) | 7.5 | n | n | n | n | n | 26 | -49
CC(CCc1ccccc1)NC(=O)/C=C/c1ccc(Cl)cc1 (configuration not stated) | n | n | n | n | n | n | n | n
O=C(COc1ccc(Br)cc1CNC1CCCC1)Nc1ccccc1 | n | n | n | n | n | n | n | n
CCn1ncc([N+](=O)[O-])c1C(=O)N1CCc2ccccc2C1 | n | n | n | n | n | n | x | x
CCN(C(=O)COc1cccc2cccnc12)C1CCS(=O)(=O)C1 (configuration not stated) | n | n | n | n | n | n | 52.2 | -38.2
CCOC(=O)C1CCN(C(=O)CN(c2ccc3c(c2)OCO3)S(C)(=O)=O)CC1 | n | n | n | n | n | n | x | x
Cc1c(CCOC(=O)c2ccc(Cl)cc2Cl)sc[n+]1CC(=O)c1ccc(Br)cc1 | x | x | x | x | x | n | x | x
Cc1nc2cc(OCc3cc(C(=O)NC(C)c4cnn(C)c4)no3)ccc2s1 (configuration not stated) | n | n | n | n | n | n | x | x
CC1=C(C)CC(C(=O)NC2CCN(C(C)C)CC2)C(C(=O)O)C1 (configuration not stated) | n | n | n | n | n | n | x | x
CCOc1ccc(C)cc1S(=O)(=O)n1cnc2ccccc21 | n | n | n | n | n | n | x | x
